# Compound activity deposited in PubChem BioAssay by National Center for Advancing Translational Sciences (NCATS).
# PTHR1 ag: PTHR1 (human) receptor agonism | Q03431 | HEK293 GP2 PTHR1 cells, GloSensor cAMP luminescence, 1 h | Potency, µM (highest dose often 115 µM), for inactives: at the highest dose activation, most hits filed as activators | actives 0.075% (n = 410,000) | AID 743266; note: potency is the fitted concentration of half-maximal effect; nearly all actives have a fitted effect of over 55% in size
# Target sequence (Q03431 whole entry, looked up): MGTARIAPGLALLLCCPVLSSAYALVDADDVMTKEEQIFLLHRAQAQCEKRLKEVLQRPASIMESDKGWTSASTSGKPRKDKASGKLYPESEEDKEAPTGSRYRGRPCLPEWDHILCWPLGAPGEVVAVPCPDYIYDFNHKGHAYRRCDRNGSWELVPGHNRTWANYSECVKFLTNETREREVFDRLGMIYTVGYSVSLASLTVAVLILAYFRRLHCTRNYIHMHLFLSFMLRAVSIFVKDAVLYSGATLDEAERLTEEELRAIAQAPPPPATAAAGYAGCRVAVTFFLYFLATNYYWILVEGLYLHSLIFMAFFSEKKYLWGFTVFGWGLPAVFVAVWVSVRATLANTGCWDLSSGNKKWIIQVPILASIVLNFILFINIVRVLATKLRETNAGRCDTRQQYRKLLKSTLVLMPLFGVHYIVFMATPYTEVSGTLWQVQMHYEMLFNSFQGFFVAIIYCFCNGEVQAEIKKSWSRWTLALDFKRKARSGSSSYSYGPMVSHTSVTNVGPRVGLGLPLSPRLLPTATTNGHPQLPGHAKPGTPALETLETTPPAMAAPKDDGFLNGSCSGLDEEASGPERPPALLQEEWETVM
#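 HEK-293-derived GP2 cells expressing PTHR1 and a GloSensor cAMP reporter, 3,000/well, plated overnight, given luciferin plus IBMX (each 0.5 mM as added) for 1 h at 37 °C, then compound for 1 h at 37 °C. Luminescence was read after 15 min at room temperature.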
# TRHR PAM: TRH receptor (human) allosteric enhancement; TRHR cells, fluo-8 calcium fluorescence, EC20 TRH enhancement; enhancement, % at 2 µM; actives 0.66% (n = 360,000); AID 493056; in the data active = enhancement above about 30%; note: 0% is about no effect
#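 TRHR-expressing cells loaded with fluo-8 calcium dye were read kinetically (ex 480/em 530) during compound addition, then stimulated with an EC20 of TRH (10 nM final). Enhancement of the Gq-mediated intracellular calcium response was scored.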
# GLP-1R agonist: activates the human GLP-1 receptor; actives 0.007% (n = 380,000); Potency, µM (series often up to 45.6 µM), without a hit: at the top dose activation, hits mostly activators; HEK293 GLP-1R CRE-luciferase, luminescence, 4-6 h; cells express a hypersensitive GLP-1R form; P43220; note: potency is the fitted concentration of half-maximal effect; % of control where 0% means no effect
# GLP1R inv ag: acts as inverse agonist at human GLP-1 receptor. Potency, µM (doses to about 38.3 µM), without a hit: at the highest dose activity change, negative = inhibition, hits mostly inhibitors. P43220. AID 624417. actives 1.6% (n = 410,000). HEK293 GLP-1R CRE-luciferase, luminescence, 24 h; GLP-1R form is constitutively active; note: potency is the fitted concentration of half-maximal effect; % is set by controls: 0 for no effect and ±100 for the full control effect; nearly all actives have a fitted effect of over 55% in size
#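 Assay principle: reduced luminescence from a cAMP-responsive reporter in HEK293 cells co-expressing a constitutively active GLP-1R. Conditions: 24 hr compound incubation, 37 deg C, 5% CO2.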
# GLP1R cytotox: cytotoxic in the GLP-1 receptor inverse agonist counter-screen. Potency, µM (doses to about 38.3 µM), for the others: at the top dose activity change, negative = inhibition, usual class: inhibitors. HEK293 cAMP-luciferase reporter cells, luminescence, 24 h. actives 0.13% (n = 410,000). AID 624418;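 note: loss of luciferase light is scored as toxicity; potency is the fitted concentration of half-maximal effect; % is set by controls: 0 for no effect and ±100 for the full control effect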
#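 MLSMR compounds, 24 hr on cells at 37 deg C/5% CO2; luminescence after luciferase reagent (12 min RT). Inhibition counted as the undesired cytotoxic outcome.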
# TRHR ag: TRH receptor (human) agonism. P34981. TRHR cells, calcium flux fluo-8, FDSS agonist mode. activation, % at 2 µM. actives 0.18% (n = 360,000); in the data active = activation above about 30%; note: 0% is about no effect
#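 Agonist-mode FDSS calcium read (Ex 480/Em 530, 1 s cycles) in 1536-well TRHR cells with fluo-8 dye, after 10-cycle baseline and 23 nL compound addition; TRH at EC20 (10 nM final) added afterwards for the enhancer phase.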
# Active calls of the source: *; i = inactive; ? = inconclusive; nt = no result shown; [ ] = dose if it differs, or a comment. Shown are actives, neighbours in structure and some others; about 2.4% of the full set was active somewhere. Unless noted, calls come from the whole dose curve; as a rule, active = well fitted curve in the direction sought with a large enough effect; inconclusive = small, poorly fitted or top-dose-only effect, or another doubt; inactive = no such curve, though single readings can be large; an effect the other way counts as inactive or inconclusive.
SMILES,PTHR1 ag,TRHR PAM,GLP-1R agonist,GLP1R inv ag,GLP1R cytotox,TRHR ag
O=C(Nc1ccc(F)c(F)c1)c1ccc(F)c(S(=O)(=O)N2CCC3(CC2)OCCO3)c1,-42%,11,-1%,3.5µM*,-11%,1
CCOC(=O)c1ccccc1NC(=O)Nc1ccc(OC)c(OC)c1,?,8,-8%,6%,4%,0
COc1ccccc1NC(=S)NCCc1ccc(Cl)cc1,-9%[57.5 µM],-7,4%,5µM*,8%,0
CN(Cc1ccccc1)C(=O)c1cc2ccccc2o1,-10%,-2,-1%,6%,5%,0
CC(C)(C)OC(=O)NCCc1nnc(SCc2c(Cl)cccc2Cl)o1,22%,-2,3%,2%,10%,-1
Cc1ccc2nc(NCCCN3CCOCC3)c(C=NCCCN3CCOCC3)c(=O)n2c1,i,32*,19%,64%,66%,0
CCc1nc2ccc(C(=O)NCc3ccccc3OC)cn2c1N(CCC(C)C)CCN(C)C,-23%,nt,9%,?,-12%,nt
CCCn1c(C)cc(C(=O)CN2C(=O)c3cccc(N)c3C2=O)c1C,-6%,-1,-3%,20%,50%,1
C=CCN(Cc1cc(OC)ccc1OC)C(=O)c1cc2ccc(OC)cc2[nH]1,-19%,-4,11%,11µM*,-4%,1
CC1CCN(Cc2c(C(=O)N/N=C/c3ccc(C(C)(C)C)cc3)nnn2-c2nonc2N)CC1,i,6,8%,0%,-7%,1
N#CCc1ccc(OCCCN2CCC(C(O)(c3ccccc3)c3ccccc3)CC2)cc1,-18%,nt,0%,?,?,nt
CCCCn1c(=O)[nH]c2nc3cc(N)ccc3nc2c1=O,i,9,3%,38%,201%,108*
CN(C)CCN1C(=O)CCC2(C)C1=CCC1C2CCC2(C)C1CCC2(C)O (stereo not given),-21%,nt,-4%,?,-3%,nt
CCCNC(=O)/C=C/c1ccc(C(C)C)cc1,i,35*,5%,1%,3%,-1
COc1ccc(CN2C(=O)C(CC(=O)NCCCCc3ccccc3)CC(C(=O)N(C(C)C)C(C)C)=C2C)cc1 (stereo not given),-13%,nt,-3%,11µM*,-18%,nt
O=C(CCS(=O)(=O)c1ccccc1)N1CCN(c2ccccc2F)CC1,-23%,4,-9%,-27%,13%,2
Cc1ccc(NC2=Nc3ccccc3N3C2=Nc2c(c(C)nn2-c2ccccc2)C3c2ccc(O)c(O)c2)cc1 (stereo not given),-7%[57.5 µM],6,-21%,11µM*,124%,5
O=S(=O)(Nc1nc2ccccc2nc1Nc1ccc2c(c1)OCO2)c1ccccc1,-26%,14,-27%,-14%,14%,2
COc1ccc(/C=N/NC(=O)c2cc(C(C)(C)C)[nH]n2)cc1COc1ccc(F)cc1F,-28%,-8,-6%,6.3µM*,?,-1
Cc1ccc(C(=O)N2CCC(Cc3ccccc3)CC2)cc1[N+](=O)[O-],i,-8,17%,10µM*,-3%,0
O=C(Nc1ccccc1)c1ccc(NCC2CCCO2)c([N+](=O)[O-])c1 (stereo not given),i,-10,-4%,30%,4%,-1
O=C(CSCc1ccc([N+](=O)[O-])cc1)Nc1ccc(S(=O)(=O)N2CCCCCC2)cc1,i,1,6%,?,13%,6
CCc1ccccc1N(CC)C(=O)CCc1nc(-c2ccc(C)cc2)no1,-19%,3,6%,8.9µM*,2%,0
CCOC(=O)C1(C)CCCN1C(=O)c1ccc(OC)c(OC)c1 (stereo not given),-14%,nt,12%,12%,7%,nt
O=S1(=O)CCN(CCCc2ccccc2)CC1,-21%,nt,-4%,9%,8%,nt
SMILES,PTHR1 ag,TRHR PAM,GLP-1R agonist,GLP1R inv ag,GLP1R cytotox,TRHR ag
CCC1(c2ccc(F)cc2)NC(=O)N(CC(=O)Nc2ccccc2C)C1=O (stereo not given),-14%,3,1%,-3%,-4%,3
O=S(=O)(c1ccc2nc(-c3ccco3)c(-c3ccco3)nc2c1)N1CCOCC1,0%[57.5 µM],28,26%,15%,71%,0
O=C(Cn1cnc2nc3c(cc2c1=O)CCCC3)N1CCN(c2ccccc2)CC1,10%,32*,nt,-16%,-3%,0
Fc1ccccc1C1c2cccn2CCN1C(=S)Nc1ccc(Br)cc1 (stereo not given),-5%,-1,-5%,4.5µM*,?,1
O=C(Nc1ncccc1O)c1cc2ccccc2o1,-38%,8,-26%,11µM*,?,0
CC1(C)CC(=O)C(N=Nc2cc(Cl)c(Cl)c(Cl)c2)=C(O)C1,-19%[57.5 µM],-2,2%,-24%,-20%,-1
COc1ccc(/C=N/Nc2ncnc3sc(C)c(C)c23)cc1,i,15,30%,8.9µM*,?,1
Cc1oc(-c2ccc(Cl)cc2)nc1CS(=O)CC(=O)NCCCN1CC(C)CC(C)C1 (stereo not given),i,3,8%,5.6µM*,?,0
Cc1ccc(-n2nnnc2SCC(=O)NC2CCCc3ccccc32)c(C)c1 (stereo not given),-45%,-4,9%,10µM*,-8%,0
O=c1c(=O)n(-c2ccccc2)ccn1Cc1cccc(C(F)(F)F)c1,2%,-3,nt,-2%,2%,0
CCCCNC(=O)c1cccc(S(=O)(=O)N2CC3(C)CC2CC(C)(C)C3)c1 (stereo not given),-20%,-7,9%,10µM*,2%,4
O=C(CN1C(=O)C2(SCC(=O)N2c2ccccc2)c2ccccc21)NCc1ccccc1Cl (stereo not given),i,1,-4%,-9%,-12%,1
Cc1cccc(-c2nn3c(=O)cc(CN4CCN(S(=O)(=O)c5ccc(Cl)cc5)CC4)nc3s2)c1,i,-9,nt,14%,7%,0
CN(C)c1ccc(/C=C2/C[N+](C)(C)C/C(=C/c3ccc(N(C)C)cc3)C2=O)cc1,i,nt,-3%,25%,8.9µM*,nt
COc1ccccc1C(=O)N/N=C/c1ccc2c(c1)OCO2,-16%,17,8%,15%,-2%,0
CCOC(=O)[C@H](CCc1ccccc1)N[C@@H](C)C(=O)N1[C@H](C(=O)O)C[C@H]2CCCC[C@@H]21,nt,nt,-2%,nt,nt,nt
COc1ccc(C(=O)NN/C(C)=C/C(=O)C(F)(F)C(F)(F)C(F)(F)F)cc1,i,0,-3%,5µM*,-28%,1
